34 molecules from PubChem BioAssay (NCATS) can be followed below.

Records with an inconclusive call do not appear. Unmarked numbers belong to inactive results. The source made the active and inactive calls. Calls follow the shape of the dose curve; as a rule, active = well fitted curve in the direction sought with a large enough effect; inconclusive = small, poorly fitted or top-dose-only effect, or another doubt; inactive = no such curve, though single readings can be large; an effect the other way counts as inactive or inconclusive.

Sequence of Protein phosphatase 1D (Homo sapiens) (O15297 whole entry, looked up): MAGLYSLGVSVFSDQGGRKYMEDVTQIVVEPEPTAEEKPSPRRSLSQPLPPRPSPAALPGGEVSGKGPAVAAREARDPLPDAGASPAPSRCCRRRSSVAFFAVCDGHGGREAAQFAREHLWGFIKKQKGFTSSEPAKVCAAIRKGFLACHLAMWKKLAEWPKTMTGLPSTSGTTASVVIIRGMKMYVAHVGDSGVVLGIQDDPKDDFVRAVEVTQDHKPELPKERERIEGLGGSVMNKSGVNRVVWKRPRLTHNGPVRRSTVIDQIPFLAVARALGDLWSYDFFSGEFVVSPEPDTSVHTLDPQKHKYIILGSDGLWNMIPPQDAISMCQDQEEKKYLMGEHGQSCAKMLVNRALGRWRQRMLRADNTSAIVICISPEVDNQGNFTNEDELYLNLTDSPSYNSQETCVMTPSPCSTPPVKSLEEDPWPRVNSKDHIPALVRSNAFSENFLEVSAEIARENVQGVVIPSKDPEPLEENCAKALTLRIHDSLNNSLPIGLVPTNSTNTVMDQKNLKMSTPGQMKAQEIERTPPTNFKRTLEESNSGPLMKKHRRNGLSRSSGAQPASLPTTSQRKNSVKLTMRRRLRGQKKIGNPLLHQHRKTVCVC

The first assay has as its target Protein phosphatase 1D (Homo sapiens) (UniProt O15297). The assay can be described thus: Rhodamine-PBP qHTS Assay for Modulators of WT P53-Induced Phosphatase 1 (WIP1) (AID 1347425). Also: % of control where 0% means no effect. Conditions: recombinant WIP1, Rhodamine-PBP phosphate fluorescence, real-time; series mostly up to 57.5 µM. Put shortly:
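Read-out: Rhodamine-PBP fluorescence (ex 525/em 598 nm) for released Pi, read each minute for 11 min after adding 10 uM VEPPL-pS-QETFS; signal taken as f1 minus pre-substrate f0. Enzyme 5 nM WIP1 with 1 hr room-temperature compound preincubation.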
(In qHTS, concentration-response curves come from the screen itself.)
On to `O=c1[nH]c(=O)c2[nH]c(=O)[nH]c2[nH]1`, for which the activity change, negative = inhibition is 10.4% [at 11.5 µM]. As to `O=c1cc[nH]c(=O)[nH]1`, the outcome was inactive. In the case of `C[C@@H]1CCN(C(=O)[C@H](CCCN=C(N)N)NS(=O)(=O)c2cccc3c2NC[C@H](C)C3)[C@@H](C(=O)O)C1`, the outcome was inactive. Turning to `O=C(O)c1ccccc1O`, the outcome was inactive. Regarding `CC(=O)Oc1ccc(C2(c3ccc(OC(C)=O)cc3)C(=O)Nc3ccccc32)cc1`, the outcome was inactive. `C[C@@H]1CC[C@@]2(OC1)O[C@H]1C[C@H]3[C@@H]4CC[C@H]5C[C@@H](O)CC[C@]5(C)[C@H]4CC(=O)[C@]3(C)[C@H]1[C@@H]2C`: the activity change, negative = inhibition was 1.62% [at 4.81 µM]. `CCCCN(CCCC)CCCOC(=O)c1ccc(N)cc1`: the outcome was inactive.

Consider `c1ccc2c(CC3=NCCN3)cccc2c1`, for which the result was inactive. In the case of `CCCc1c(OCCCCc2nn[nH]n2)ccc(C(C)=O)c1O`, the outcome was inactive. On to `CC1(C)OC(=O)NC1=O`, for which the result was inactive. Regarding `CS(=O)(=O)c1ccc([C@@H](O)[C@@H](CF)NC(=O)C(Cl)Cl)cc1`, the outcome was inactive. On the same count and under the same terms, under `Oc1cccc(O)c1` stands “inactive”; under `C[C@@H]1C[C@H]2[C@@H]3C[C@H](F)C4=CC(=O)C=C[C@]4(C)[C@@]3(F)[C@@H](O)C[C@]2(C)[C@@]1(O)C(=O)CO`, “inactive”.

Take `COc1cc2[nH]c(=O)[nH]c(=O)c2cc1OC`: the result was inactive. Consider `COc1ccc2cc1Oc1ccc(cc1)C[C@H]1c3c(cc4c(c3Oc3cc5c(cc3OC)CCN(C)[C@@H]5C2)OCO4)CCN1C`, for which the result was inactive. Still for that read-out and setting: under `CC(=O)Oc1c(C)c(C)c2c(c1C)CC[C@@](C)(CCC[C@H](C)CCC[C@H](C)CCCC(C)C)O2` stands “inactive”; under `Cc1cccc(C)c1NC(=O)CN(CC(=O)O)CC(=O)O`, “inactive”. Still for that read-out and setting: the value for `O=C1O[C@H](CO)[C@@H](O)[C@H](O)[C@H]1O` was “inactive”. Consider `O=C(O)c1ccccn1`, for which the outcome was inactive.

With `CCCCOC(=O)c1ccc(O)cc1`, the result was inactive. Still for that read-out and setting: under `O=C(O)CN1C(=O)c2cccc3cccc(c23)C1=O` stands “inactive”; under `CCN(CC)C(=O)Nc1ccc(OCC(O)CNC(C)(C)C)c(C(C)=O)c1` (stereo unspecified), “inactive”; under `CC(=O)O[C@@]12CO[C@@H]1C[C@H](O)[C@@]1(C)C(=O)[C@H](O)C3=C(C)[C@@H](OC(=O)[C@H](O)[C@@H](NC(=O)OC(C)(C)C)c4ccccc4)C[C@@](O)([C@@H](OC(=O)c4ccccc4)[C@H]21)C3(C)C`, “inactive”.

As to `O=C1NS(=O)(=O)c2ccccc21`, the outcome was inactive. For the molecule `CN1[C@@H]2CC(OC(=O)[C@H](CO)c3ccccc3)C[C@H]1[C@@H]1O[C@@H]12` (stereo partly specified), the outcome was inactive.

Consider `O=c1cc[nH]c(=S)[nH]1`, for which the result was inactive. Still for that read-out and setting: the value for `CCCCCCCCCCCCCCCCCCOCC(O)CO` (stereo unspecified) was “inactive”; that for `Oc1cn2c(n1)Nc1ccc(Cl)c(Cl)c1C2` was “inactive”. With `CC[N+](CC)(CC)CCOc1ccc(/C=C/c2ccccc2)cc1`, the outcome was inactive.

Regarding `CCOC(=O)c1ccc(O)cc1`, the outcome was inactive. For `CC(=O)Nc1ccc(/C=N/NC(N)=S)cc1`, the outcome was inactive. As to `NC(=O)NC(=O)Cc1ccccc1`, the outcome was inactive. As to `CCCCOc1cc(C(=O)OCCN(CC)CC)ccc1N`, the outcome was inactive.

System in a further assay: not listed separately
The assay can be described thus: Primary qHTS for inhibitors of La Crosse Virus (LACV) - induced cell death in SH-SY5Y cells (AID 1508616).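 Also: top concentration of the series differs between compounds; 0% = infected DMSO wells and 100% = uninfected DMSO wells; higher means more rescue of cells from virus-induced death.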 Conditions: SH-SY5Y LACV cytopathicity rescue, ATP luminescence, 6 d; series mostly up to 4.29 µM. In short, it runs like this: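 Protection against LACV-induced cell death is scored in SH-SY5Y cells exposed to compounds and virus (0.01 MOI) for 6 days. Data normalized to virus-infected DMSO wells and virus-free DMSO wells.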
As for `O=c1[nH]c(=O)c2[nH]c(=O)[nH]c2[nH]1`, the activity change was 1.46% [at 0.858 µM]. As to `O=c1cc[nH]c(=O)[nH]1`, the outcome was inactive.

Take `C[C@@H]1CCN(C(=O)[C@H](CCCN=C(N)N)NS(=O)(=O)c2cccc3c2NC[C@H](C)C3)[C@@H](C(=O)O)C1`: the outcome was inactive. Turning to `O=C(O)c1ccccc1O`, the call was inactive.

`CC(=O)Oc1ccc(C2(c3ccc(OC(C)=O)cc3)C(=O)Nc3ccccc32)cc1`: the result was inactive. On to `CCCCN(CCCC)CCCOC(=O)c1ccc(N)cc1`, for which the result was inactive. For the molecule `c1ccc2c(CC3=NCCN3)cccc2c1`, the molecule was classed as inactive. In the case of `CCCc1c(OCCCCc2nn[nH]n2)ccc(C(C)=O)c1O`, the result was inactive. On to `CC1(C)OC(=O)NC1=O`, for which the molecule was called inactive. In the case of `CS(=O)(=O)c1ccc([C@@H](O)[C@@H](CF)NC(=O)C(Cl)Cl)cc1`, the molecule was classed as inactive. On to `Oc1cccc(O)c1`, for which the outcome was inactive. Same read-out and setting: the value for `C[C@@H]1C[C@H]2[C@@H]3C[C@H](F)C4=CC(=O)C=C[C@]4(C)[C@@]3(F)[C@@H](O)C[C@]2(C)[C@@]1(O)C(=O)CO` was “inactive”; that for `COc1cc2[nH]c(=O)[nH]c(=O)c2cc1OC` was “inactive”. Take `COc1ccc2cc1Oc1ccc(cc1)C[C@H]1c3c(cc4c(c3Oc3cc5c(cc3OC)CCN(C)[C@@H]5C2)OCO4)CCN1C`: the result was inactive. `CC(=O)Oc1c(C)c(C)c2c(c1C)CC[C@@](C)(CCC[C@H](C)CCC[C@H](C)CCCC(C)C)O2`: the molecule was called inactive.

Take `Cc1cccc(C)c1NC(=O)CN(CC(=O)O)CC(=O)O`: the call was inactive. Regarding `O=C1O[C@H](CO)[C@@H](O)[C@H](O)[C@H]1O`, the molecule was called inactive. On the same count and under the same terms, under `O=C(O)c1ccccn1` stands “inactive”; under `CCCCOC(=O)c1ccc(O)cc1`, “inactive”; under `COc1ccc2c(c1)C(=O)N(CCc1ccc(S(=O)(=O)NC(=O)NC3CCCCC3)cc1)C(=O)C2(C)C`, “inactive”. Turning to `O=C(O)CN1C(=O)c2cccc3cccc(c23)C1=O`, the result was inactive. In the case of `CCN(CC)C(=O)Nc1ccc(OCC(O)CNC(C)(C)C)c(C(C)=O)c1` (stereo unspecified), the outcome was inactive.

For the molecule `CC(=O)O[C@@]12CO[C@@H]1C[C@H](O)[C@@]1(C)C(=O)[C@H](O)C3=C(C)[C@@H](OC(=O)[C@H](O)[C@@H](NC(=O)OC(C)(C)C)c4ccccc4)C[C@@](O)([C@@H](OC(=O)c4ccccc4)[C@H]21)C3(C)C`, the molecule was called inactive.

Consider `O=C1NS(=O)(=O)c2ccccc21`, for which the call was inactive. Take `CN1[C@@H]2CC(OC(=O)[C@H](CO)c3ccccc3)C[C@H]1[C@@H]1O[C@@H]12` (stereo partly specified): the molecule was classed as inactive. On the same count and under the same terms, under `O=c1cc[nH]c(=S)[nH]1` stands “inactive”; under `CCCCCCCCCCCCCCCCCCOCC(O)CO` (stereo unspecified), “inactive”. For `Oc1cn2c(n1)Nc1ccc(Cl)c(Cl)c1C2`, the result was inactive. With `CC[N+](CC)(CC)CCOc1ccc(/C=C/c2ccccc2)cc1`, the result was inactive.

`CCOC(=O)c1ccc(O)cc1`: the molecule was classed as inactive.

With `CC(=O)Nc1ccc(/C=N/NC(N)=S)cc1`, the molecule was called inactive. Still for that read-out and setting: the value for `NC(=O)NC(=O)Cc1ccccc1` was “inactive”; that for `CCCCOc1cc(C(=O)OCCN(CC)CC)ccc1N` was “inactive”.
